CHT allo act – human CHT allosteric activation. CHT-expressing cells, membrane potential dye, choline EC20; stronger effect = higher value; LV-AA mutant CHT in HEK293 cells. 0.49% of 310,000 active. B-score at 10 µM;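 active means initial fluorescence not abnormally high and integrated response B-score, plate-corrected, over 3 SD above library mean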
Target sequence (Q9GZV3 whole entry, looked up): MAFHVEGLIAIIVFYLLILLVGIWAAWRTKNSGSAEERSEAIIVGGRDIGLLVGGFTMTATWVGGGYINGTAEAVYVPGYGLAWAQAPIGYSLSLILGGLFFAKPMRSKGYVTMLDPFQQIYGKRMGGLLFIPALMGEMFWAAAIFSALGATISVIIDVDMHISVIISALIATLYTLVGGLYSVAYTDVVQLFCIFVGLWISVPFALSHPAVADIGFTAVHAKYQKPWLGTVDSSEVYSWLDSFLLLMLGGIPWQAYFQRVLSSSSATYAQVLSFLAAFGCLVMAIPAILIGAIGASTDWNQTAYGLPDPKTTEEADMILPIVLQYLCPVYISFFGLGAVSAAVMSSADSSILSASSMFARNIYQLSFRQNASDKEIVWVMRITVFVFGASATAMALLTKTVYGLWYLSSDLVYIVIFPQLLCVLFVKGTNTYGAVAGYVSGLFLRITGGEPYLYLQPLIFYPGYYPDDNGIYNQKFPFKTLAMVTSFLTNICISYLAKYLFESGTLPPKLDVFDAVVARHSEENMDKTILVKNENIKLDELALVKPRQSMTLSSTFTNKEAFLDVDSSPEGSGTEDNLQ
CHT inh – inhibitors of human choline transporter CHT. 0.86% of 310,000 active. CHT-expressing cells, membrane potential dye, choline response; stronger effect = lower value. AID 488975. B-score at 10 µM;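 active means B-score over 3 SD under the library average, and starting fluorescence ratio not unusually high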;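 further: choline stimulus applied at its EC90 after an EC20 pre-addition; B-score computed on integrated fluorescence ratio after choline addition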
TMEM16A act – activators or potentiators of mouse TMEM16A chloride channel | Q8BHY3 | HEK293 TMEM16A/YFP-H148Q/I152L, iodide quench fluorescence; stronger effect = lower value | B-score at 10 µM | 0.3% of 340,000 active | AID 623877;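 active means fluorescence-ratio B-score plate-corrected deviation score at least 3 library SD below zero, with starting fluorescence score within 5 deviations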;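 further: channel opened by trigger with iodide after compound preincubation; score built on the fluorescence ratio of max minus min over baseline; more negative score means more quench and so TMEM16A activation or potentiation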
ANO1 block – mouse TMEM16A channel inhibition, primary screen | 1.2% of 310,000 active | normalized B-score (activity score, 25-100; higher = stronger inhibition) at 10 µM | HEK293 TMEM16A/YFP iodide influx fluorescence, ionomycin;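 active means ratio plate-corrected score three or more library SD toward inhibition, starting fluorescence score within five deviations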;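 further: score derived from kinetic fluorescence span divided by baseline fluorescence per well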
CHT block conf – human CHT inhibition, confirmatory screen; shares compounds with CHT inh; CHT-expressing cells, choline membrane potential dye; LV-to-AA substituted CHT, HEK293 cells; CHT activity remaining % of control (stronger effect = lower value), % at 10 µM; 70% of 2,400 active;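 active means choline transporter activity left, mean of duplicates at 10 µM, below buffer-only control mean minus 3 SD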;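 further: depolarization triggered by choline at its EC90 following an EC20 pre-addition; 0% = hemicholinium-3 full block and 100% = buffer-only control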
HEK293 MPD ctr – CHT inhibitor counter-screen hit in parental HEK293 cells; 4% of 2,400 active; AID 493222; shares compounds with CHT inh; membrane potential dye, choline response; active = decrease or increase beyond buffer ±3SD; membrane potential ratio readout (active if shifted either direction beyond buffer ±3SD; no single direction) at 10 µM;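 further: parental cells lack the transporter so any hit is non-specific; ratio is peak minus trough fluorescence over baseline after EC90 choline challenge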
CHT activ conf – confirmation of human choline transporter (CHT) activators | shares compounds with CHT allo act | CHT-expressing cells, membrane potential dye fluorescence (FDSS); % of choline EC20–EC90 response window; HEK293 expressing CHT LV-AA mutant; choline added at its EC20 | activation, % at 10 µM | 91% of 2,500 active | AID 504833;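 active means primary screen active, with duplicate mean activation above negative control mean plus 3 SD, cut at about 11% in these data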
HEK293 MP dye – activity in parental HEK293 cells lacking CHT; shares compounds with CHT allo act; AID 623908; ratio readout change at 10 µM, hits read low; 62% of 2,500 active; membrane potential dye fluorescence (FDSS); measured after EC20 choline addition;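 active means duplicate-averaged ratio beyond 3 SD from buffer wells, up or down, though filed actives are nearly all decreases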
TMEM16A reconf – re-confirmation of mouse TMEM16A chloride channel inhibitors; inhibition, % at 10 µM; HEK293 TMEM16A/YFP-H148Q, iodide quench fluorescence; ionomycin added to raise cell calcium; shares compounds with ANO1 block; 39% of 2,300 active; AID 652189;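 active means mean duplicate percent inhibition, scaled so buffer wells are 0 and the reference blocker 100, over three buffer SD above buffer mean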
HEK293 Ca mobil – alters calcium mobilization in TMEM16A HEK293 cells, counter-screen; shares compounds with ANO1 block; TMEM16A/YFP HEK293, Fluo4 calcium mobilization; calcium response (% of ionomycin), % at 10 µM; 2% of 2,300 active; AID 652231;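 active means duplicate-averaged calcium signal over 20% of the ionomycin maximum, relative to buffer baseline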;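 further: each well's signal is peak minus trough fluorescence divided by its pre-addition baseline; 0% = buffer wells and 100% = ionomycin wells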
YFP-HEK293 quench – acts in parental YFP-HEK293 cells lacking TMEM16A, counter-screen. AID 652233. iodide YFP quench, ionomycin. shares compounds with ANO1 block. 2,300 tested, under 10 active. YFP ratio F(max-min)/F0 at 10 µM;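 active means yellow fluorescent protein signal ratio exceeding the buffer control mean by over 5 SD of those controls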;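 further: ratio is mean of duplicate wells from kinetic YFP trace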
ClC-1 inh – blocks the rat ClC-1 voltage-dependent chloride channel | shares compounds with ANO1 block | CHO ClC-1-YFP, iodide influx fluorescence quench; iodide control reads 0, buffer control 100 | ratio percent, % at 10 µM | 2,300 tested, under 10 active | AID 652236;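 active means duplicate-mean ratio percent above the mean of iodide-only control wells, which defines zero, plus 5 of their SD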;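 further: higher percent means stronger block of ClC-1 iodide influx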
* marks the source's active call; other numbers are inactive results; i = inactive; / = not tested or not shown. An excerpt weighted towards active compounds, which were near 2.3% of everything screened.

SMILES	CHT allo act	CHT inh	TMEM16A act	ANO1 block	CHT block conf	HEK293 MPD ctr	CHT activ conf	HEK293 MP dye	TMEM16A reconf	HEK293 Ca mobil	YFP-HEK293 quench	ClC-1 inh
C#Cc1ccc(CN2CCCC(C(=O)Nc3ccccc3Oc3cccnc3)C2)cc1 (stereo not given)	i	i	i	i	/	/	17*	i	/	/	/	/
CN(C)c1ccc(/C=N/NC(=O)C(=O)/C=C2\NC3(CCCC3)Cc3ccccc32)cc1	6.7*	i	i	i	/	/	0	i	/	/	/	/
COc1ccccc1CN1CC(C(=O)NCc2cc(C(C)C)no2)CCC1=O (stereo not given)	i	i	i	i	/	/	/	/	/	/	/	/
COc1ccc(Cl)cc1NC(=O)C1COc2ccccc2O1 (stereo not given)	i	i	i	i	/	/	/	/	/	/	/	/
O=C(CSc1nnc(Cc2cccs2)n1C1CCCCC1)N1CCCc2ccccc21	6.4*	i	i	i	/	/	31*	i	/	/	/	/
N#Cc1c(C(F)(F)F)cc(-c2cccc(Cl)c2)[nH]c1=O	i	-5.2*	i	25*	i	i	/	/	28%*	i	-1.1	-8
Cc1ccnc(Nc2nc(-c3ccc(Cl)cc3)cs2)c1	i	i	i	i	/	/	/	/	/	/	/	/
O=S(=O)(Nc1nc2ccccc2s1)c1ccc(Br)s1	i	-7.1*	i	100*	69%*	i	/	/	24%*	i	-0.9	-4
Cc1nnc(SCCn2c(N3CCN(C)CC3)nc3c2c(=O)n(C)c(=O)n3C)s1	7.7*	i	i	i	/	/	46*	-70*	/	/	/	/
COc1cc2[nH]c(C(=O)N3CC(C)OC(C)C3)cc2c(OC)c1OC (stereo not given)	i	i	i	i	/	/	/	/	/	/	/	/
COc1ccc(C)cc1Nc1n[n+](-c2ccccc2)c(-c2ccc(NC(C)=O)cc2)s1	i	i	i	i	/	/	/	/	/	/	/	/
CCn1c(SCc2nc(-c3ccc(Cl)cc3)no2)nnc1-c1ccco1	i	-13*	i	100*	3.1%*	i	/	/	i	28%*	-0.93	-11
CC[n+]1ccc(C)c2cc(P(=O)(c3ccccc3)c3ccccc3)ccc21	7.8*	i	i	i	/	/	58*	-42*	/	/	/	/
CCC(=NC(C)c1ccccc1)c1c(O)n(C)c(=O)n(C)c1=O (stereo not given)	i	-7.5*	i	100*	51%*	i	/	/	22%*	i	-0.93	-24
Cc1ccccc1Cn1c(=N)n(CC(O)c2ccco2)c2ccccc21 (stereo not given)	i	i	i	i	/	/	/	/	/	/	/	/
Cc1cccn2c(=O)c3cc(C#N)c(=N)n(CCN4CCOCC4)c3nc12	/	/	i	/	/	/	/	/	/	/	/	/
C[C@H](NC(=O)OC(C)(C)C)c1nnc(SCC(=O)c2ccc(Cl)cc2)o1	i	-5.3*	i	100*	69%*	i	/	/	i	i	-0.91	-7
CC(C)(C)N(NC(=O)c1ccccc1)C(=O)c1cccc(C(=O)N(NC(=O)c2ccccc2)C(C)(C)C)c1	8.5*	i	i	i	/	/	35*	i	/	/	/	/
CCc1noc(C)c1C(=O)N1CCN(S(=O)(=O)c2ccccc2C(F)(F)F)CC1	/	/	i	/	/	/	/	/	/	/	/	/
O/N=C/c1cccc[n+]1CCCCCC[n+]1ccccc1/C=N/O	6.4*	i	i	i	/	/	44*	-60*	/	/	/	/
CN(c1ccc(OCc2nnc(-c3ccccc3)o2)cc1)S(=O)(=O)c1ccccc1	i	i	i	i	/	/	27*	i	/	/	/	/
COc1ccc(OCC(=O)Nc2ccc3c(c2)n(C)c(=O)n3C)cc1	i	i	i	i	/	/	/	/	/	/	/	/
CC1=NN(C(=O)c2ccc(Br)cc2)C(O)(C(F)(F)OC(F)(F)F)C1 (stereo not given)	i	-5.1*	i	100*	44%*	i	/	/	29%*	i	-0.97	-21
COc1ccc(NC(=O)CN(C2CCCCC2)S(C)(=O)=O)cc1OC	i	i	i	i	/	/	/	/	/	/	/	/
Cc1ccsc1C(=O)NCCc1c[nH]c2ccccc12	i	i	i	i	/	/	/	/	/	/	/	/
SMILES	CHT allo act	CHT inh	TMEM16A act	ANO1 block	CHT block conf	HEK293 MPD ctr	CHT activ conf	HEK293 MP dye	TMEM16A reconf	HEK293 Ca mobil	YFP-HEK293 quench	ClC-1 inh
O=C(CSCc1nc2ccccc2[nH]1)N1CCN(c2ccc(F)cc2)CC1	i	-5*	i	25*	i	i	/	/	20%*	i	-0.98	-16
COc1ccc(S(=O)(=O)NCC2CCCN(Cc3ccc(O)cc3)C2)cc1 (stereo not given)	i	i	i	i	/	/	/	/	/	/	/	/
N=c1c2c(n(Cc3ccccc3)c3c1CCC3)CCC2	i	i	i	i	/	/	/	/	/	/	/	/
NC(=O)c1nsc(C(=O)N(Cc2cccnc2)C(C(=O)NCc2ccc(F)cc2)c2ccc(F)cc2)c1N (stereo not given)	i	i	i	i	/	/	/	/	/	/	/	/
Cc1csc(C(C#N)C(=O)c2cc3ccccc3o2)n1 (stereo not given)	i	-5.3*	i	25*	61%*	i	/	/	30%*	i	-1.1	-26
COc1ccc(-c2cc(C(F)(F)F)c3c(=O)n(-c4ccccc4)[nH]c3n2)cc1	i	-6*	i	100*	66%*	2.3*	/	/	23%*	i	-1.2	-4
Cc1ccc(NC(=O)NNC(=O)C2CC(c3cccs3)=NO2)cc1 (stereo not given)	i	i	i	i	/	/	/	/	/	/	/	/
Cc1cc(C)c2ccc(N)nc2c1O	i	i	i	i	/	/	42*	-53*	/	/	/	/
O=C(/C=C/c1ccc(Cl)cc1)Nc1ccc(CN2CCOCC2)cc1	i	i	i	i	/	/	/	/	/	/	/	/
CCN(CC)S(=O)(=O)c1ccc(Cl)c(C(=O)NC)c1	i	i	i	i	/	/	/	/	/	/	/	/
O=S(=O)(c1ccc(SCc2cccc(Cl)c2)nc1)N1CCCC1	/	/	i	/	/	/	/	/	/	/	/	/
